An excerpt weighted towards active compounds, which were near 2.4% of everything screened.
FEN1 inh: qHTS Assay for the Inhibitors of Human Flap endonuclease 1 (FEN1). P39748. hit rate 0.35% among 390,000. Recombinant FEN1 flap cleavage, fluorescence, 15 min. Potency, µM (highest dose often 114 µM), without a hit: top-dose activity change, negative = inhibition, hits mostly inhibitors; note: % is set by controls: 0 for no effect and ±100 for the full control effect; nearly all actives have a fitted effect of over 65% in size
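Concentration–response screening of FEN1 (10 nM): 15 min compound preincubation at room temperature, reaction started with 50 nM substrate and read at 0 and 15 min. Corrected, normalized data were fitted by a four-parameter Hill equation.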
Pol beta inh: qHTS Assay for Inhibitors of DNA Polymerase Beta | hit rate 1.3% among 340,000 | Pol beta primer extension/strand displacement, fluorescence kinetic | P06746 | AID 485314, 2010 | Potency, µM (top dose mostly 114 µM), without a hit: at the top dose activity change, negative = inhibition, hits mostly inhibitors; note: % is set by controls: 0 for no effect and ±100 for the full control effect
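Preincubation: enzyme (10 nM) with compound, 15 min, RT. Reaction: substrate added to 50 nM final. Reads: 0 and 10 min. Analysis: normalized, Hill fit.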
Pol eta inh: qHTS for Inhibitors of Polymerase Eta; DNA polymerase eta (Homo sapiens), Q9Y253; recombinant Pol eta, fluorescent DNA replication assay; Potency, µM (series often up to 114 µM), inactives show at the highest dose activity change, negative = inhibition, usual class: inhibitors; hit rate 1.2% among 390,000; AID 588591, 2011; note: % is set by controls: 0 for no effect and ±100 for the full control effect
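Pol eta (10 nM) was preincubated with compounds for 15 min at room temperature, after which fluorescent replication substrate (50 nM final) was added to start the reaction. Fluorescence was read kinetically at 0 and 10 min.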
WRN helicase inh: qHTS for Inhibitors of WRN Helicase | Bifunctional 3'-5' exonuclease/ATP-dependent helicase WRN (Homo sapiens), Q14191 | WRN helicase unwinding, fluorescent forked duplex, kinetic | Potency, µM (doses to about 114 µM), for inactives: at the top dose activity change, negative = inhibition, actives largely listed as inhibitors | hit rate 0.46% among 360,000; note: % is set by controls: 0 for no effect and ±100 for the full control effect; nearly all actives have a fitted effect of over 55% in size
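WRN at 20 nM final was preincubated with compound for 15 min at room temperature; reaction started with 100 nM forked duplex oligonucleotide carrying fluorophore and quencher plus 2 mM ATP (final). Unwinding followed kinetically by red fluorescence (ex 525/em 598 nm).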
Pol kappa inh: qHTS for Inhibitors of Polymerase Kappa; Potency, µM (titrated, usually from 107 µM), without a hit: at the top dose activity, negative = inhibition, most hits filed as inhibitors; hit rate 0.53% among 400,000; purified Pol kappa, fluorescent DNA synthesis assay, 10 min; AID 588579, 2011; DNA polymerase kappa (Homo sapiens), Q9UBT6; note: % is set by controls: 0 for no effect and ±100 for the full control effect
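Inhibition of 10 nM Pol kappa is measured by a fluorescent read-out at 0 and 10 min following addition of 50 nM substrate (final), with a 15-min room-temperature compound preincubation.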
POLI inh: qHTS for Inhibitors of Polymerase Iota; DNA polymerase iota (Homo sapiens), Q9UNA4; Pol iota fluorescent replication assay, 10 min; Potency, µM (titrated, usually from 115 µM), inactives show at the highest dose activity, negative = inhibition, usual class: inhibitors; hit rate 1% among 390,000
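Fluorescent replication assay read twice, at 0 min and 10 min after adding 50 nM (final) substrate. Enzyme (10 nM) and compounds were first incubated 15 min at room temperature; enzyme-free buffer wells were negative controls.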
* = called active by the depositor; ? = inconclusive; / = no result given; [ ] = remark or other dose. Calls come from the whole dose curve; as a rule, active = well fitted curve in the direction sought with a large enough effect; inconclusive = small, poorly fitted or top-dose-only effect, or another doubt; inactive = no such curve, though single readings can be large; an effect the other way counts as inactive or inconclusive. Potency is the fitted concentration of half-maximal effect.

SMILES	FEN1 inh	Pol beta inh	Pol eta inh	WRN helicase inh	Pol kappa inh	POLI inh
Cc1ccc(-c2nc(-c3cc4cc(Cl)ccc4oc3=O)sc2C)cc1	11%	/	/	/	7%	20%
Cc1ccc(-c2nc3ccc(C(=O)O)cc3nc2-c2ccc(C)cc2)cc1	-5%	14%	0%	-2%	-18%	5%
C/C(=N/NC(=O)c1cc2ccccc2cc1O)c1ccco1	1%	63µM*	-14%	-9%[11.6 µM]	?	45µM*
COc1ccc2c(CC(=O)N3CCN(S(=O)(=O)c4ccc(F)cc4)CC3)coc2c1	-10%	/	32µM*	-28%	?	?
CCOC(=O)c1c(C)oc2nc(C)nc(NCCCN3CCN(c4cccc(C)c4)C(C)C3)c12 (configuration not stated)	6%	-24%	-28%	/	?	89µM*
COc1ccc(-c2c(C3C4C=CCC(C)C4C(=O)N3Cc3ccccc3)ccc3ccccc23)cc1 (configuration not stated)	-6%	/	/	/	-2%	13%
CC1(C)CC[C@]2(C(=O)O[C@@H]3OC(CO)[C@@H](O)[C@H](O)[C@H]3O)CC[C@]3(C)C(=CCC4[C@@]5(C)CC[C@H](O[C@@H]6OC(C(=O)O)[C@@H](O)[C@H](O)[C@H]6O)C(C)(C)C5CC[C@]43C)[C@@H]2C1 (some centres not stated)	-3%	/	?	11%	-28%	-25%
COc1ccc(CNC(=O)c2ccc(CNS(=O)(=O)c3ccc(F)cc3)cc2)cc1	0%	1%	-14%	/	-4%[60.1 µM]	1%
CC(=O)C1=C(O)C(=O)N(c2ccc(Br)cn2)C1c1ccccc1[N+](=O)[O-] (configuration not stated)	14%	0%	-3%	10%	-6%	23%
CN1C(=O)/C(=C/c2ccc(OCc3ccc(C(=O)O)cc3)c(Cl)c2)NC1=S	-27%	35µM*	?	?	-2%	72%
COc1ccc(CNC(=O)CCc2nc3cccnc3n2Cc2ccccc2)cc1	8%	1%	-13%	/	-15%	22%
O=C(CN1C(=O)/C(=C/c2ccco2)SC1=S)Nc1ccc(O)c(C(=O)O)c1	?	10µM*	?	-1%	?	-41%
Cc1cc(C)c(C)c(S(=O)(=O)N[C@@H](C)C(=O)OCc2cc(=O)n3cc(Br)ccc3n2)c1C	6%	8.9µM*	?	-5%[11.6 µM]	?	50µM*
CC(C)c1ccc(NC(=O)CSc2nnc(-c3ccccc3)n2C)cc1	14%	/	/	/	1%	-7%
CN=c1scc(-c2ccccc2F)n1/N=C/c1ccc[nH]1	0%	2%	-4%	0%	-19%	13%
CC1CCN(c2c(NCc3ccc(C(=O)NCCc4ccc(Cl)cc4)cc3)c(=O)c2=O)CC1	-6%	32µM*	-13%	-4%	-20%	?
CC(=O)Nc1cccc(-n2nnc(SCC(=O)Nc3ccc(F)c(Cl)c3)n2)c1	-13%	?	?	-26%	-7%	79µM*
Cc1nc(NCc2ccccn2)c2c3c(sc2n1)CCCC3	-20%	-9%	-19%	0%	-17%	35%
Nc1ccc2cc3ccc(N)cc3nc2c1	/	/	/	/	9.5µM*	/
O=C(NCC1CCCO1)c1cc(-c2ccncc2)nc2ccccc12 (configuration not stated)	2%	/	-10%	-3%	-14%	7%
O=c1cc(CSc2nnc(NC3CCCCC3)s2)nc2sccn12	5%	22%	10%	4%	-15%	13%

Assay outcomes: PubChem BioAssay, National Center for Advancing Translational Sciences (NCATS)
